Shiga inhibitor: A qHTS for Small Molecule Inhibitors of Shiga Toxin. inhibition, % at 38.7 µM. actives 9.2% (n = 290,000). Vero cells, Shiga toxin protein synthesis inhibition reporter; in the data active = inhibition mostly above about 28%, no sharp cut-off; inactive = mostly below about 43%; note: 0% is about no effect
Pf growth 96h: Primary qHTS for delayed death inhibitors of the malarial parasite plastid, 96 hour incubation | P. falciparum luciferase reporter growth, 96 h | Potency, µM (top dose mostly 28.7 µM), for inactives: at the highest dose activity change, negative = inhibition, hits mostly inhibitors | actives 6.9% (n = 320,000); note: potency is the fitted concentration of half-maximal effect; % is set by controls: 0 for no effect and ±100 for the full control effect
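Compounds incubated with erythrocytes infected by luciferase-expressing P. falciparum (2% hematocrit, 0.05% parasitemia final) for 96 hours, 37 C in 5% CO2. Growth inhibition scored as decreased luciferase luminescence.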
CHX counter: Cycloheximide Counterscreen for Small Molecule Inhibitors of Shiga Toxin; cell reporter, cycloheximide protein synthesis inhibition counterscreen; actives 12% (n = 300,000); max response, %; AID 2314, 2010; in the data active = max response mostly above about 13%, no sharp cut-off; inactive = mostly below about 14%; note: read at 38.3 µM for the half of the compounds with a filed dose; 0% is about no effect
Pf growth 48h: Primary qHTS for delayed death inhibitors of the malarial parasite plastid, 48 hour incubation. P. falciparum luciferase growth in erythrocytes, 48 h. Potency, µM (series often up to 28.7 µM), for the others: top-dose activity change, negative = inhibition, usual class: inhibitors. actives 5.9% (n = 310,000). AID 504832, 2011; note: potency is the fitted concentration of half-maximal effect; % is set by controls: 0 for no effect and ±100 for the full control effect
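Erythrocytes infected with P. falciparum carrying an integrated firefly luciferase reporter (2% hematocrit, 0.1% parasitemia final) were exposed to compounds in RPMI 1640 with 0.5% Albumax at 37 C, 5% CO2. Growth inhibition was scored as reduced luminescence.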
NS1 inh: qHTS Assay for Inhibitors of Influenza NS1 Protein Function; Potency, µM (titrated, usually from 46.1 µM), inactives show at the top dose activity, positive = more growth; actives 0.4% (n = 270,000); calls by dose curve; note: potency is the fitted concentration of half-maximal effect; actives are rising curves; nearly all actives have a fitted effect of over 50% in size
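Compounds were scored for reversing the slow growth caused by influenza A NS1 in S. cerevisiae, measured by optical density at 600 nm. Assay medium contained 2% galactose at pH 6.0; NS1-free yeast of the same strain were the positive control.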
* = called active by the depositor; i = inactive; ? = inconclusive; / = not tested or not shown; [ ] = remark or other dose. An excerpt weighted towards active compounds, which were near 21% of everything screened. Unless noted, calls come from the whole dose curve; as a rule, active = well fitted inhibition curve with a large enough effect; inconclusive = small, poorly fitted or top-dose-only effect, or another doubt; inactive = no such curve, though single readings can be large or run the other way.

SMILES | Shiga inhibitor | Pf growth 96h | CHX counter | Pf growth 48h | NS1 inh
Cc1ccc(-c2cn3cccnc3n2)cc1 | 71.4* | ? | 27.8* | 342.9% | /
CN(C)c1nc(NC2CCC(NC(=O)c3ccc(F)c(F)c3)CC2)nc2ccccc12 (stereo unspecified) | -2.4 | / | -1.0 | / | /
Cc1ccc2oc(-c3ccc(C)c(NC(=S)NC(=O)c4cccs4)c3)nc2c1 | 10.1* | 322.6% | 44.7* | 255.2% | 9.9%
Cc1ccc(OCC(O)Cn2c(N3CCCCC3)nc3c2c(=O)[nH]c(=O)n3C)cc1C (stereo unspecified) | -1.3 | -4.1% | -1.7 | -19.9% | 10.2%
CCOc1ccc(/C=N/n2c(C)nnc2C)cc1OC | -16.6 | -6.3% | -1.8 | 7.6% | 5.0%
CC(=O)N1N=C(c2cccs2)CC1c1cccs1 (stereo unspecified) | 11.9 | 30.0% | -3.2 | 1.0% | -1.1%
COc1ccc(CCNC(=O)CN2C(=O)COc3ccc(S(=O)(=O)N4CCCC4)cc32)c(OC)c1 | -10.2 | 9.28µM* | 2.2 | -29.2% | -11.9%
N#C/C(=C(/O)CCl)c1nc2c(s1)CCc1ccccc1-2 | 53.7* | ? | 30.3* | -14.4% | -28.1%
CCCC(C(=O)Nc1ccc(S(=O)(=O)N2CCCC2)cc1)c1ccccc1 (stereo unspecified) | / | ? | / | 10.4µM* | /
CCOC(=O)c1c(C)[nH]c(C(=O)OCC(=O)c2ccccc2)c1C | / | 22.7% | / | 16.2% | /
Cc1ccc(Cn2ccc(NC(=O)c3cc(CC(C)C)on3)n2)cc1 | 24.2 | -2.9% | 9.1 | -1.0% | -52.4%
NC(N)=NCc1cccc(I)c1 | / | 10.7µM* | / | ? | 4.8%
CC(C)C(NC(=O)c1ccccc1F)C(=O)NCCc1ccccn1 (stereo unspecified) | 33.8 | -2.2% | -1.9 | 4.6% | -3.2%
Cc1ccc(NC(=O)CCCOc2ccccc2)cc1S(=O)(=O)N1CCOCC1 | / | ? | / | 10.4µM* | /
N=c1sccn1CC(=O)Nc1ccc(SC(F)F)cc1 | 10.7 | -12.5% | 9.0 | ? | /
O=c1c(-c2ccccc2)n[nH]c2ccccc12 | 72.1* | / | 73.6* | 26.4% | -143.4%
CN(C)c1ccnc(Oc2ccc(Cl)cc2)c1C#N | 126.7* | ? | 69.1* | 40.9% | -16.4%
COc1cc(C(=O)N(Cc2cccc(Cl)c2)C2CCS(=O)(=O)C2)cc(OC)c1OC (stereo unspecified) | -7.0 | / | -1.1 | ? | -8.4%
COc1cc(N[C@@H](C)CCCN)c2ncccc2c1 | / | 0.573µM* | / | 0.809µM* | /
COc1ccc(-c2csc(Nc3ccc(C)cn3)n2)cc1 | 6.8 | 75.0% | 10.6 | 9.6% | -0.5%
Cc1ccc(-n2cc(S(=O)(=O)c3ccc(C)cc3)[nH]c2=O)cc1 | 12.2 | ? | 2.7 | ? | /
CNc1nc(Nc2ccc(Br)cc2)nc(N)c1[N+](=O)[O-] | 50.9* | 56.2% | 23.7* | 62.5% | 20.5%
CNC1(C)C2CCC(C2)C1(C)C (stereo unspecified) | / | 6.01µM* | / | -12.1% | 3.1%
CC(C)NCC(O)Cn1c2c(c3ccccc31)CCc1c-2cnn1-c1ccccc1 (stereo unspecified) | -27.6 | ? | -9.3 | 2.94µM* | -40.3%
COc1ccc(S(=O)(=O)Nc2cc3c4c(oc3c3ccccc23)CCCC4=O)cc1 | -11.3 | 9.28µM* | 6.3 | / | 5.6%
SMILES | Shiga inhibitor | Pf growth 96h | CHX counter | Pf growth 48h | NS1 inh
N#Cc1ccsc1NC(=O)CCc1ccccc1 | 67.6* | -4.3% | 32.0* | 97.8% | 1.3%
CCN(Cc1ccc(NC(C)=O)cc1)CC1CCCN(CCc2cccc(OC)c2)C1 (stereo unspecified) | -2.7 | 11.7µM* | -2.9 | 11.7µM* | -12.4%
CCC1CCCCN1CCCNC(=O)c1ccc2nc(N3CCC(C)CC3)sc2c1 (stereo unspecified) | 90.4* | ? | 28.8* | ? | 3.4%
O=C(c1ccccc1)N1CCN(C2c3cccc4cccc(c34)C2NS(=O)(=O)c2ccccc2)CC1 (stereo unspecified) | -31.0 | 4.15µM* | -2.6 | 6.57µM* | ?
CCOC(=O)/C(=C/C=C1\Sc2cc(OCC)c(OCC)cc2N1CC)C(C)=O | 11.1 | -2.3% | -1.6 | 7.38µM* | /
COc1ccc(OC)c(NC(=O)COc2ccc3c(c2)CCC3)c1 | / | ? | / | 13.1µM* | /
Cc1ccc(F)cc1NCC(=O)Nc1ccc(Br)cc1 | 57.6* | 114.8% | 30.6* | 59.4% | -26.8%
CCN(c1ccccc1)S(=O)(=O)c1ccc(N2CCN(c3ccccc3O)CC2)nc1 | / | 9.28µM* | / | 6.57µM* | /
O=C(CNC(=O)c1ccco1)N/N=C/c1ccc(C(=O)O)cc1 | -12.5 | 13.4% | 5.9 | ? | 13.0%
Cc1cccc(OCc2nnc(N)s2)c1C | -2.4 | ? | 13.3 | ? | -8.4%
CCCc1cc(C(=O)N/N=C/c2ccc(CC)s2)c2ccccc2n1 | -3.7 | ? | -3.7 | ? | -1.5%
O=c1oc2ccccc2cc1-c1csc(NN=C2CCCC2)n1 | 14.9 | ? | 14.2* | 21.3% | 14.1%
COC(=O)c1ccc2nc(NC(=O)COC(=O)CSc3nc(C)cc(C)n3)sc2c1 | 64.9* | 4.1% | 31.2* | 76.5% | -8.5%
Nc1ccc(C(=O)Nc2cccc(NC(=O)c3ccc(N)cc3)c2)cc1 | -2.3 | ? | 1.7 | 23.2% | -4.4%
CCc1ccc(NC(=O)CCc2nc3ccccc3[nH]2)cc1 | -5.1 | 64.1% | -1.2 | -8.4% | /
O=[N+]([O-])c1cccc(NC(=S)Nc2nc(-c3ccccc3Cl)cs2)c1 | 74.7* | 30.2% | 32.8* | ? | 1.8%
CCOc1ccccc1C(=O)N[C@H](C(=O)Nc1cc(S(=O)(=O)N(C)C)ccc1OC)C(C)C | 11.0 | ? | 15.0 | ? | /
COc1cccc(NC(=O)Cc2cccs2)c1 | 17.2 | 33.2% | 14.9 | 6.6% | -13.5%
CC(=O)N[C@@H](C)C(=O)OC(C)C(=O)Nc1cccc([N+](=O)[O-])c1 (stereo partly specified) | 21.5 | 23.2% | -3.3 | 13.5% | /
COC(=O)[C@@]1(Cc2ccc(F)cc2)[C@H]2c3cc(C(=O)N(C)C)n(Cc4ccccc4)c3C[C@H]2CN1C(=O)c1ccccc1 | -10.7 | 3.29µM* | -2.5 | 2.94µM* | 13.2%
O=C(CSc1nnc(Cn2c(=O)sc3ccccc32)n1-c1ccccc1)Nc1nccs1 | 7.9 | 4.65µM* | 9.3 | ? | -57.3%
CCCCOc1ccc(C2C3CN(C(=O)OCC)CC=C3C(C#N)=C(N)C2(C#N)C#N)cc1OC (stereo unspecified) | 2.8 | / | 7.0 | 11.7µM* | -34.1%
Cc1ccc(-n2ncc3c(NCc4ccccc4)ncnc32)cc1 | 102.7* | 238.6% | 111.1* | 171.0% | 17.4%
CC(=O)c1c(C)[nH]c(C(=O)NCc2ccc(F)cc2)c1C | 34.3 | 9.9% | 3.1 | 1.9% | /
O=C(O)Cn1cc(CN2CCOCC2)c2ccccc21 | / | 5.1% | -2.3 | 14.6% | 8.9%
COc1cc(OC)cc(-c2sc3ccccc3c(=O)c2I)c1 | i | / | 11.9 | / | /
